Screening results deposited in PubChem BioAssay by National Center for Advancing Translational Sciences (NCATS).
Akt phos inh = blocks phosphorylation of Akt; AID 651550; activity change, % for hits at 50 µM; Neuro2A IGF-stimulated pAkt S473 HTRF, 20 min; active compounds read low; 360,000 tested, 0.32% active; in the data active = activity change below about -80%; inconclusive = mostly about -51% to -80%; note: % is set by controls: 0 for no effect and ±100 for the full control effect
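Single-point screen (50 µM final compound) in Neuro2A cells stimulated 20 min with 6 nM IGF at 37 deg C. After lysis, Ser473-phosphorylated Akt read by HTRF (ex 330 nm, em 615/665 nm) as the 665/615 ratio.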
Mito fusion act = blocks mitochondrial division or promotes mitochondrial fusion. S. cerevisiae fusion-defective mutant growth rescue, CellTiterGlo 48 h. Potency, µM (top dose mostly 46.1 µM), inactives show at the top dose growth rescue (activation), usual class: activators. 320,000 tested, 0.23% active; note: potency is the fitted concentration of half-maximal effect; % of control where 0% means no effect; nearly all actives have a fitted effect of over 45% in size
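Growth-rescue viability read-out: after 48 h at the non-permissive 37C in glycerol/ethanol YPEG, yeast mitochondrial fusion mutants are measured by CellTiterGlo luminescence; compounds (23 nl pinned per well) restoring growth score as division inhibitors or fusion activators.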
Apoferritin bind = binds horse apoferritin like a general anesthetic; 350,000 tested, 0.074% active; P02791; Potency, µM (highest dose often 77.5 µM), without a hit: at the top dose activity change, negative = displacement, hits mostly inhibitors; apoferritin/1-aminoanthracene competitive binding, fluorescence; note: potency is the fitted concentration of half-maximal effect; % is set by controls: 0 for no effect and ±100 for the full control effect; nearly all actives have a fitted effect of over 20% in size
Target sequence (P02791 2-175 limits assumed): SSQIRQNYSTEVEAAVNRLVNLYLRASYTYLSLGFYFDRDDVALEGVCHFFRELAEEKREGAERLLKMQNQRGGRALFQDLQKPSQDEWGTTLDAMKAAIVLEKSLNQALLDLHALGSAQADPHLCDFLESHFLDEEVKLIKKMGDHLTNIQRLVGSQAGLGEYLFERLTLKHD
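Probe: 1-aminoanthracene (50% saturated, PBS). Protein: horse-spleen apoferritin, 10 uM. Incubation: 10 min, room temperature. Detection: 380 nm excitation, 535 nm emission. Analysis: normalized response, four-parameter Hill.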
CCT chaperon mod = cytosolic chaperonin activity modulation; purified chaperonin ATPase assay, HTRF ADP detection, 30 min; activity change, % (no concentration beside the values), hits read low; 360,000 tested, 0.3% active; in the data active = activity change below about -30%; note: % is set by controls: 0 for no effect and ±100 for the full control effect
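Enzyme 40 or 20 nM (batch-dependent) in Tris pH 7.4/KCl/MgCl2/DTT; cpd 76 uM single point; ATP 10 uM; 30 min 37 °C; Transcreener ADP HTRF detection, 30 min RT; ratio 665/615.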
aSyn yeast inh = inhibitors of alpha-synuclein toxicity in yeast; Yeast expressing alpha-synuclein, growth rescue, BacTiter-Glo, 24 h; Potency, µM (doses to about 46.1 µM), for the others: at the top dose growth rescue (activation), most hits filed as activators; 370,000 tested, 0.14% active; AID 652106; note: potency is the fitted concentration of half-maximal effect; % of control where 0% means no effect; nearly all actives have a fitted effect of over 65% in size
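Rescue of yeast growth: cells expressing toxic alpha-synuclein, induced in galactose at OD600 0.02, incubated with compound 24 h at 30 C. ATP luminescence quantified growth; inhibitors of toxicity appear as activators.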
TDP43 rescue = inhibitors of TDP-43 toxicity in yeast | 410,000 tested, 1.8% active | Potency, µM (top dose mostly 46.1 µM), for the others: at the top dose growth rescue (activation), most hits filed as activators | TDP-43 expressing yeast growth rescue, BacTiter-Glo, 24 h | AID 652104; note: potency is the fitted concentration of half-maximal effect; % of control where 0% means no effect; nearly all actives have a fitted effect of over 50% in size
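Luminescence from BacTiter-Glo reports growth of TDP-43-expressing yeast after 24 hr at 30 deg C with compound. Cells were raffinose-pregrown to mid-log, then seeded in galactose medium at OD600=0.02.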
* hit, by the source's call; i = inactive; ? = inconclusive; · = no result given; [ ] = remark or other dose. Hits are enriched below; roughly 2.5% of the tested compounds scored in any of these assays. Unless noted, calls come from the whole dose curve; as a rule, active = well fitted curve in the direction sought with a large enough effect; inconclusive = small, poorly fitted or top-dose-only effect, or another doubt; inactive = no such curve, though single readings can be large; an effect the other way counts as inactive or inconclusive.

SMILES	Akt phos inh	Mito fusion act	Apoferritin bind	CCT chaperon mod	aSyn yeast inh	TDP43 rescue
Cc1nc2c(ccc3nc(NC(=O)Cc4cccc5ccccc45)sc32)s1	i	11µM*	-2%	0	?	-6%
CCc1cc(=O)oc2cc3oc(C)c(C)c3cc12	i	3%	-5%	1	4%	3.5µM*
COc1cc(OC)cc(C(=O)O/N=C(\N)c2cccc(C)c2)c1	i	-2%	11%	0	-49%	?
CCCCc1ccc(NC(=O)C(C)CC)cc1 (stereo not drawn)	i	-10%	-9%	-1	-13%	11µM*
Clc1ccccc1-c1nc(-c2ccccc2)n[nH]1	i	2%	?	0	-2%	13µM*
COc1cccc(-c2nnc(SCC(=O)Nc3ccc4c(c3)OCCO4)n2Cc2ccco2)c1	-114%*	-6%	-11%	2	2%	-8%
O=C(Nc1ccc(Cl)cc1Cl)c1cc(S(=O)(=O)N2CCC3(CC2)OCCO3)ccc1F	·	·	-11%	·	·	12%
CCn1c(CSc2nc3ccccc3s2)nnc1SCC(N)=O	i	0%	?	-1	3%	-11%
COc1ccccc1C(O)c1nccn1Cc1ccccc1 (stereo not drawn)	·	·	·	·	1%	·
CCc1ccc(CNC(=O)Cc2ccc(NC(=O)N3CCSc4ncccc43)cc2)cc1	·	·	-12%	·	·	1%
COc1cc2c(cc1OC)C(COc1ccccc1OC)N(C(=O)COc1ccc(Cl)cc1)CC2 (stereo not drawn)	·	·	-1%	·	·	·
Cc1ccc(C)c(-c2csc(N)c2C(=O)OC(C)C)c1	i	12%	-24%	0	-11%	?
C=CCc1cccc(C2C(C)CCC3C(=O)N4C(Cc5c([nH]c6ccccc56)C4c4cc(OC)c(OC)c(OC)c4)C(=O)N32)c1 (stereo not drawn)	·	·	-5%[15.3 µM]	·	·	·
OC(COc1ccc2c(c1)CCC2)Cn1cnc2ccccc21 (stereo not drawn)	-123%*	2%	3%	2	8%	5%
O=C(c1ccco1)N(Cc1cccc([N+](=O)[O-])c1)c1ccc(Br)cc1	i	-8%	-11%	-4	12%	-21%[0.397 µM]
COc1ccc(NC(=O)CCc2c(C)nc3nc(C)nn3c2C)cc1	-118%*	-1%	-9%	-2	0%	14%
COC(=O)C1=NN(C(=O)c2cccc(Br)c2)C(O)(c2ccc(Cl)cc2)C1 (stereo not drawn)	i	-18%	-20%	0	18µM*	?
COc1ccc(NS(=O)(=O)c2ccc3oc4ccccc4c3c2)cn1	i	25µM*	-18%	-3	22µM*	?
CCN(CC)c1ccc(/C=C(/C#N)c2nc3ccccc3[nH]2)c(OC(C)C)c1	i	22%	?	-1	-25%	13µM*
O=C(CNC(=O)C1CCCCC1)OCCOc1ccccc1	·	·	·	·	-6%	·
NCC1OC(OC2C(N)CC(N)[C@@H](O)[C@@H]2OC2O[C@H](CO)[C@@H](O[C@@H]3OC(CN)C(O)C(O)C3N)C2O)C(N)C(O)C1O (stereo partly drawn)	·	·	-4%	·	·	·
S=C(NCc1ccccc1)Nc1cccc(Cl)c1	i	1%	-8%	-5	-11%	28µM*
CCC1CC=CC2C1C(=O)N(Cc1ccccc1)C2c1cc(C)ccc1F (stereo not drawn)	·	·	68%	·	·	·
Cc1ccc(S(=O)(=O)Nc2ccc3nc(C)sc3c2)c(C)c1	i	11%	·	0	5%	13µM*
N#Cc1nc(/C=C/c2ccc(F)cc2)oc1N1CCCCCC1	·	·	611%	·	·	11µM*
SMILES	Akt phos inh	Mito fusion act	Apoferritin bind	CCT chaperon mod	aSyn yeast inh	TDP43 rescue
CCCN1CCC(=O)N(C(CSc2ccc(Br)cc2)c2ccccc2)CC1 (stereo not drawn)	·	·	-19%	·	·	·
C[C@H](NC(=O)OC(C)(C)C)c1nnc(SCc2ccc(Cl)cc2Cl)o1	·	·	?	·	15%	?
CC(C)C(=O)N1CCC1(C)C(=O)Nc1ccccc1OC(F)F (stereo not drawn)	i	·	·	-9	3%	21%
CC(=O)Nc1c(C(=O)Nc2ccccc2F)oc2ccccc12	·	·	-4%	·	·	3%
CCOC(=O)C1=C(C)Nc2nc(=S)[nH]n2C1c1ccc(Cl)cc1 (stereo not drawn)	i	-3%	?	1	?	22µM*
COc1cccc(OC)c1CNC(=O)CCSCc1ccccc1F	i	0%	?	2	2%	21%
CCC(Sc1nnc2c(n1)[nH]c1ccccc12)C(=O)Nc1nnc(C(C)C)s1 (stereo not drawn)	·	·	-17%	·	·	-14%
CCC1CCCCN1S(=O)(=O)c1cc2c(cc1C)NC(=O)CO2 (stereo not drawn)	·	·	0%	·	·	19%[9.22 µM]
N[C@@H](Cc1cc(I)c(Oc2ccc(O)cc2)c(I)c1)C(=O)O	·	·	3%	·	·	·
O=S(=O)(c1ccc(Cl)cc1)N1CCOCC1	·	·	·	·	1%	·
O=C(COC(=O)c1ccccc1OCCOc1ccccc1)Nc1ccc(Br)cc1	·	·	·	·	-3%	·
Nc1ccccc1SC(CC(=O)c1ccccc1)c1ccc([N+](=O)[O-])cc1 (stereo not drawn)	i	·	·	1	9%	5%
COc1ccc(-c2nc(C)c(CCNC(=O)c3ccco3)s2)cc1	·	·	-10%	·	-10%	16µM*
COc1ccc2c(c1)c1c(c(=O)n(-c3cc(Cl)ccc3C)c(=O)n1CC(=O)N1CCCC1)n2C	·	·	97%	·	·	11%
Cc1cccc(NC(=O)Cn2c(=O)n(CCc3ccccc3)c(=O)c3sc4ccccc4c32)c1	·	·	1%	·	·	5%
COc1ccc(/C=N/N2CCOCC2)cc1COc1ccc(Cl)cc1	i	21%	0%	-3	3%	16µM*
O=S(=O)(c1cc(Br)ccc1Br)N1CCCCCC1	i	-1%	-16%	-3	4%	7.9µM*
O=C(COc1ccccc1Br)NCc1ccco1	i	2%	-9%	-2	1%	-10%
COc1ccc(C(=O)CC2(O)C(=O)N(Cc3cccc(C(F)(F)F)c3)c3ccccc32)cc1 (stereo not drawn)	·	·	?	·	?	22µM*
